Reference: the supplement of paper PMC3334620
The full ranking holds about 33,000 sequences; the median of “E-score (-0.5 to 0.5)” is about -0.016, and the highest 2% start at about 0.32. Shown is part of a subset that was picked to be rich in the highest values.

Target: T1, Stp1 (UniProt B3LFK1)
T1 sequence: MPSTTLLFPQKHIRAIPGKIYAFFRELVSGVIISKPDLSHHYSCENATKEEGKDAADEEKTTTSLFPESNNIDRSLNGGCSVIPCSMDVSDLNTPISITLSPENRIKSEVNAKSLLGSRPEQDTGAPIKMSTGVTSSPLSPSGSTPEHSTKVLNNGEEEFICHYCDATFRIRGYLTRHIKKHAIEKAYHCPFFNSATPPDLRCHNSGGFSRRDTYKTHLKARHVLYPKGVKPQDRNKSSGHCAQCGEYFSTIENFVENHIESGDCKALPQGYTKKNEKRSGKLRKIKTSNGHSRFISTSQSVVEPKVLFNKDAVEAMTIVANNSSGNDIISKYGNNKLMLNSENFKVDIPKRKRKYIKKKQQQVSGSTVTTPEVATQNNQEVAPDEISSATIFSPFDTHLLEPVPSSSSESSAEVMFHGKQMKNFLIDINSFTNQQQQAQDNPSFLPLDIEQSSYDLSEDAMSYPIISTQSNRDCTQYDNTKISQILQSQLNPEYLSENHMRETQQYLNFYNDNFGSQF
Test: PBM E-score (8-mer binding enrichment) (E-score (-0.5 to 0.5)); higher = stronger / more preferred TF binding
Conditions: protein concentration: 200 nM; construct: GST-full length
Protocol: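 Universal 'all 10-mer' protein binding microarrays (Agilent AMADID 015681) probed with GST-tagged S. cerevisiae TFs (full-length or DBD) made by in vitro transcription/translation (PURExpress), about 100-200 nM. Bound TF was detected with fluorescent anti-GST. Each ungapped 8-mer (which stands for itself and its reverse complement) is scored by the PBM enrichment score (E-score), a modified Wilcoxon-Mann-Whitney statistic from -0.5 to +0.5, computed with the Universal PBM Analysis Suite. Scale: above 0.35 generally sequence-specific binding.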

Row | Sequence | PBM E-score
1 | ATCAATGG | -0.0372
2 | GCGCCACA | 0.334
3 | CGCGCAGA | 0.22
4 | CCCGCGCG | 0.328
5 | CGCAGTAA | 0.0664
6 | AATGCCTC | 0.308
7 | CCACGCCA | 0.0283
8 | ACCCGTGA | -0.0351
9 | CCTCGCAG | -0.0486
10 | AGACGGGA | -0.12
11 | AATGTGCC | 0.323
12 | CGGCATTA | 0.436
13 | AAGGCAAG | 0.0628
14 | CTATGCCC | -0.0982
15 | TAGCCGAA | 0.00682
16 | AAGCACGG | 0.295
17 | AGAACGCT | -0.11
18 | GCATGGCA | 0.375
19 | CGGGCCAG | -0.159
20 | AAAGGCTG | -0.102
21 | ATACCTGG | -0.284
22 | ACGGCCGT | 0.401

Row | Sequence | PBM E-score
23 | AAGTAAGG | -0.0479
24 | CCGCGCTA | 0.289
25 | ACGGCGTC | 0.472
26 | GCCGGCTA | 0.0397
27 | ACGGCTGC | 0.289
28 | CACCTCCG | -0.0858
29 | AGCGCGCG | 0.196
30 | CCGCCGGA | 0.0267
31 | CCCTAAAC | -0.193
32 | AGTTGGGA | -0.114
33 | GATGGTCC | -0.219
34 | CACGAGGC | 0.415
35 | TCCGCGGA | 0.0517
36 | AACGCCGA | 0.292
37 | CAGAGTCG | -0.204
38 | AATGGCGC | 0.253
39 | AGGGCACC | 0.0197
40 | AGCGCAGA | -0.0529
41 | CGGCTTAC | 0.104
42 | AAGCGCGG | 0.171
43 | AGCGCCCC | 0.0659
44 | AGCCTGCG | -0.245

Row | Sequence | PBM E-score
45 | AGCGCAAA | -0.0739
46 | GGCACCAA | 0.393
47 | ACTATCTG | -0.183
48 | GAACAGGC | -0.0513
49 | AGGGCACT | 0.239
50 | CAGAGCCC | -0.0943
51 | ACAACGGC | 0.308
52 | TGGCGCCA | 0.26
53 | CATGGTTA | 0.105
54 | CCTAGCTC | -0.268
55 | ATCTGCTC | -0.272
56 | AGGTGCCG | 0.385
57 | ATTGGTGA | -0.0777
58 | ATCGAGTG | 0.141
59 | CGGCACAG | 0.398
60 | ATCACGGG | 0.00016
61 | TAGCAGGA | -0.226
62 | TAGCACCA | -0.0587
63 | AAGCTAAG | -0.136
64 | ACGCGCCA | 0.0175
65 | AACCGCAC | 0.0401
66 | ACGGCTCG | 0.444

Row | Sequence | PBM E-score
67 | CCATACGG | 0.395
68 | CCTCGGAA | -0.0641
69 | CGCCATCA | -0.144
70 | CAACGGCA | 0.402
71 | CGAGGCGA | 0.289
72 | CGCGGTGA | 0.0941
73 | AGGTACCC | -0.414
74 | AGAAAGCA | 0.158
75 | CGGCGTTA | 0.454
76 | AGTTCATG | 0.0464
77 | ATGTGCCG | 0.377
78 | TATGCGGA | 0.207
79 | AACGCGCC | 0.361
80 | CCTCTCTC | -0.339
81 | AGAACCTA | -0.109
82 | CCGGCATA | -0.183
83 | ATCGCGGC | 0.238
84 | GCGGCAGC | 0.334
85 | CTCGCCTC | 0.00469
86 | ATTGAGGA | -0.0544
87 | ACCACTTC | -0.242
88 | CCCGGCCG | -0.152
